From PubChem
Many of the other results were omitted from the sample, so hits are more common in it than they were.
ClpP mod: qHTS Assay for Activators of ClpP; ATP-dependent Clp protease proteolytic subunit (Bacillus subtilis (strain 168)), P80244; purified B. subtilis ClpP, FRET peptide cleavage, 20 min; Potency, µM (titrated, usually from 57.5 µM); hit rate 1.9% among 340,000; active means well fitted falling curve with a large enough effect; inconclusive means small, poorly fitted or top-dose-only effect; inactive means no such curve, though single readings can be large or run the other way; further: the source files actives as falling curves though it sought activators and does not explain the sign; nearly all actives have a fitted effect of over 65% in size
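ClpP 10 microg/mL final, pH 8 Tris/KCl buffer with BSA, glycerol, Tween-20; compound pinned in; FRET-FV substrate; RT 20 min; Ex320/Em430; ΔFRET vs ADEP 5.8 microM, DMSO, no enzyme.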
USP2a block: inhibitors of human ubiquitin-specific protease USP2a. O75604. hit rate 0.01% among 330,000. AID 463254. USP2 core, Ub-CHOP2 coupled fluorogenic reporter, 485/531. Potency, µM (top dose mostly 38.3 µM), usual class: inhibitors
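USP2 core (10nM final) preincubated 30min RT with compound in 20mM Tris-HCl pH 8.0, 2mM CaCl2, 2mM beta-mercaptoethanol, 0.05% CHAPS; 25nM Ub-CHOP2 plus 25nM reporter substrate added, fluorescence (Ex485/Em531) read after 60min.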
GALK inh: galactokinase (human) inhibition. Purified GALK, Kinase-Glo residual ATP luminescence. Potency, µM (top dose mostly 57.5 µM), usual class: inhibitors. hit rate 0.007% among 270,000. AID 1868
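5 nM enzyme, 35 uM ATP, 100 uM galactose, 20 mM HEPES pH8.0, 5 mM MgCl2; 1 h RT; residual ATP by Kinase-Glo Plus luminescence, qHTS format.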
Eya2 inh: Eya2 (human) phosphatase inhibition; O00167; recombinant Eya2, OMFP fluorescence dephosphorylation (OMFP is methylfluorescein phosphate); Potency, µM (series often up to 76.9 µM), actives largely listed as inhibitors; hit rate 0.006% among 330,000; AID 488837
Target sequence (O00167 whole entry, looked up): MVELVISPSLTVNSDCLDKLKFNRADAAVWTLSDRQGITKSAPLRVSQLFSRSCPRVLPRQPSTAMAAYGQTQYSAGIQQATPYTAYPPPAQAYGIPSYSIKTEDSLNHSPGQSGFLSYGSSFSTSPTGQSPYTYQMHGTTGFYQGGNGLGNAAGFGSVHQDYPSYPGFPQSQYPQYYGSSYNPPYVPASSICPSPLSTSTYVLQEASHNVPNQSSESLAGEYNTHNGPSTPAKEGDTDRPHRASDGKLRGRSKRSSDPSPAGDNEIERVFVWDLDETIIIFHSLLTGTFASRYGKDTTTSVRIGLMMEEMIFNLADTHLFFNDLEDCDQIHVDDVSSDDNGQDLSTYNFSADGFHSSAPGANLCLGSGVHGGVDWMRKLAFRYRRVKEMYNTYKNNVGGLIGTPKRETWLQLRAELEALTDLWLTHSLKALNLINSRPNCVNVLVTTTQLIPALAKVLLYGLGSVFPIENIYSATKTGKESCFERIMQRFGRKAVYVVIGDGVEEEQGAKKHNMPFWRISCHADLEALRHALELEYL
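Eya2 (0.2 uM) preincubated 10 min at ambient with compound, then OMFP substrate added at 50 uM; 10 min reaction in 50 mM HEPES pH 7.5, 50 mM NaCl, 5 uM MgCl2, 0.05% BSA, 1 mM DTT. Fluorescence read at Ex 485/Em 525 nm.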
A number is an active result. Unless noted, the call rests on the fitted dose curve; in most records, active means well fitted inhibition curve with a large enough effect; inconclusive means small, poorly fitted or top-dose-only effect, or effect the other way; inactive means flat fitted curve, though single readings scatter.

Results for OCCCc1nc2n(n1)C(c1cccs1)C=C(c1ccc(Br)cc1)N2 (stereo not given) ?
USP2a block: inconclusive; GALK inh: inactive; Eya2 inh: inactive

How did Cc1ccc2nc3c(cc(C(N)=S)c(=N)n3CCCOC(C)C)c(=O)n2c1 do in these assays?
ClpP mod: 22µM; USP2a block: inactive; GALK inh: inactive; Eya2 inh: inactive

How did COc1ccc(CN(C)C[C@@H]2OCCCC[C@@H](C)Oc3ccc(N(C)C)cc3C(=O)N([C@H](C)CO)C[C@@H]2C)cc1 do in these assays?
ClpP mod: inactive

Results for CN(C)CCCNCCCNC(=O)c1ccncc1 ?
ClpP mod: inactive; USP2a block: inactive; GALK inh: inactive; Eya2 inh: inactive

How did O=C(CSc1nc2ccccc2o1)N1CCOCC1 do in these assays?
ClpP mod: inactive; USP2a block: inactive; GALK inh: inactive; Eya2 inh: inactive

How did O=C1N[C@@H](Cc2ccccc2)COC(=O)[C@@H](Cc2ccc(F)cc2)CC/C=C/C[C@@H]1CC(=O)N(CCO)Cc1ccccc1 do in these assays?
ClpP mod: inactive; USP2a block: inactive; Eya2 inh: inactive

How did Cn1c(C(=O)NCCCN2CCN(c3ccccc3F)CC2)cc2c(=O)[nH]c3ccccc3c21 do in these assays?
ClpP mod: 32µM; USP2a block: inactive; GALK inh: inactive; Eya2 inh: inactive

What do the screens show for `COc1ccccc1-c1coc2c(CN3CCN(CCO)CC3)c(O)ccc2c1=O`?
ClpP mod: inactive

How did COC(=O)c1ccc(NC(=O)c2ccc3c(c2)C(=O)N(C)C3=O)cc1 do in these assays?
ClpP mod: 11µM; USP2a block: inactive; GALK inh: inactive; Eya2 inh: inactive

What do the screens show for `Cc1cc(S(=O)(=O)N2CCOCC2)ccc1OCC(=O)Nc1ccc(F)cc1`?
ClpP mod: 13µM; USP2a block: inactive; GALK inh: inactive; Eya2 inh: inactive

Results for c1cncc(-c2noc(-c3cccc4ccccc34)n2)c1 ?
ClpP mod: 35.5µM; USP2a block: inactive; GALK inh: inactive; Eya2 inh: inactive

Results for CC(=O)Nc1cc(-c2ccc(C(=O)N3CCOCC3)cc2)cn2c(-c3ccccc3)cnc12 ?
ClpP mod: 25µM

Results for COc1ccccc1-c1c(C)c(C)nc(N)c1C#N ?
ClpP mod: 22.4µM; USP2a block: inactive; GALK inh: inactive; Eya2 inh: inactive

What do the screens show for `COc1cc(NC(=O)c2cc(Cl)ccc2Cl)ccc1NC(=O)c1cc2ccccc2o1`?
ClpP mod: 28µM

Results for Cc1cc(C)nc(-n2nc(C)c(Oc3ccccc3O)c2C)n1 ?
ClpP mod: 28µM; USP2a block: inactive; GALK inh: inactive; Eya2 inh: inactive

Results for COc1ccccc1N1C(=O)C2CCC(c3ccccc3)CC2C1=O (stereo not given) ?
ClpP mod: inactive; USP2a block: inactive; Eya2 inh: inactive

How did COc1ccc(/C=N/NC(=O)c2nc(Cl)c(Cl)c(N)c2Cl)cc1COc1ccc(F)cc1F do in these assays?
ClpP mod: 7.9µM; USP2a block: inactive; GALK inh: inactive; Eya2 inh: inactive

What do the screens show for `Cc1ccc(C(=O)Nc2ccccc2C(=O)NCC2CCCO2)cc1` (stereo not given)?
ClpP mod: inactive; USP2a block: inactive; GALK inh: inactive; Eya2 inh: inactive

How did C[C@@H]1CN([C@@H](C)CO)C(=O)c2cc(N(C)C)ccc2O[C@@H](C)CCCCO[C@@H]1CN(C)S(=O)(=O)c1cccs1 do in these assays?
ClpP mod: inactive

How did O=C(CSc1nnc(-c2cccnc2)n1CCN1CCCCC1)Nc1cccc(Cl)c1 do in these assays?
ClpP mod: 16µM; USP2a block: inactive; GALK inh: inactive; Eya2 inh: inactive

How did CCOc1ccc(CNC(=O)CCS(=O)(=O)Cc2ccccc2C)cc1OC do in these assays?
ClpP mod: inactive; USP2a block: inactive; GALK inh: inactive; Eya2 inh: inactive

Results for COc1ccc(-c2c3c(=O)n(C)c(=O)n(C)c3cn2-c2ccc(O)cc2)cc1 ?
USP2a block: inactive; GALK inh: inactive; Eya2 inh: inactive

How did Cc1nnc(SCc2cccc(Oc3ccccc3)c2)n1N do in these assays?
ClpP mod: 3.2µM; USP2a block: inactive; GALK inh: inactive; Eya2 inh: inactive

What do the screens show for `CCCCOc1ncnc2c1[nH]c1ccc(OCC)cc12`?
ClpP mod: inactive; USP2a block: inactive; GALK inh: inactive; Eya2 inh: inactive

Results for CC1(C)CC(=O)C2=C(C1)Nc1ccccc1NC2c1cccnc1 (stereo not given) ?
ClpP mod: inactive; USP2a block: inactive; GALK inh: inactive; Eya2 inh: inactive

Results for CN1CC=C2C(C#N)=C(N)C(C#N)(C#N)[C@H](c3ccoc3)[C@H]2C1 ?
ClpP mod: 32µM; USP2a block: inactive; GALK inh: inactive; Eya2 inh: inactive

How did CCOC(=O)Cc1c(C)c2c(C)nn(-c3ccccc3)c2oc1=O do in these assays?
ClpP mod: 35µM; USP2a block: inactive; GALK inh: inactive; Eya2 inh: inactive

Results for O=C(O)c1cc(OCc2ccccc2)cc(OCc2ccccc2)c1 ?
USP2a block: inactive; GALK inh: inactive; Eya2 inh: inactive

What do the screens show for `CCc1ccc(NC(=O)Cn2nc(SC)c(S(=O)(=O)c3ccc(OC)cc3)c2N)cc1`?
ClpP mod: inactive

Results for COc1ccc(NC(=O)CCNS(=O)(=O)c2cc(Br)cnc2N)c(OC)c1 ?
ClpP mod: inactive; USP2a block: inactive; GALK inh: inactive; Eya2 inh: inactive

What do the screens show for `COc1c(Cl)cc(Cl)cc1/C=C(\C#N)c1nc2ccccc2[nH]1`?
ClpP mod: 20µM

How did CC(CN1CCCCC1)OC(=O)CCc1ccccc1 (stereo not given) do in these assays?
USP2a block: inactive; GALK inh: inactive; Eya2 inh: inactive

Results for COc1ccc(C(CNC(=O)c2cccc(Br)c2)N2CCCC2)cc1 (stereo not given) ?
ClpP mod: inactive; USP2a block: inactive; GALK inh: inactive; Eya2 inh: inactive

Results for COCCOc1cc(NC(=O)c2sccc2Oc2ccc([N+](=O)[O-])cc2F)c(Cl)cc1Cl ?
ClpP mod: 14.1µM; USP2a block: inactive; GALK inh: inactive; Eya2 inh: inactive

What do the screens show for `COc1ccc(Cc2nc3ccc(C(=O)NCCn4ccnc4C)cc3o2)cc1OC`?
ClpP mod: 31.6µM; USP2a block: inactive; GALK inh: inactive; Eya2 inh: inactive

Results for Cc1ccc(C2C3CN(C(C)C)CC=C3C(C#N)=C(N)C2(C#N)C#N)cc1 (stereo not given) ?
ClpP mod: 20µM; USP2a block: inconclusive; GALK inh: inactive; Eya2 inh: inactive

How did NS(=O)(=O)c1ccc(-n2ncc3c(=O)[nH]c(SCC(=O)Nc4nccs4)nc32)cc1 do in these assays?
ClpP mod: inactive; USP2a block: inactive; Eya2 inh: inactive

How did COc1ccc(C(=O)NCC(=O)NCc2ccncc2)cc1 do in these assays?
ClpP mod: inactive; USP2a block: inactive; Eya2 inh: inactive

How did Cc1cc(C)c(NC(=O)CS(=O)CC(=O)NCC2CCCO2)c(C)c1 (stereo not given) do in these assays?
ClpP mod: inactive; USP2a block: inactive; GALK inh: inactive; Eya2 inh: inactive
